Reference: PubChem BioAssay (Tox21)
“And” between values parts separate entries of the source, which are not always exact repeats. Identical values can stand only once. Records with an inconclusive call do not appear. Some structures have more than one record in an assay (separate samples or runs), and their calls can disagree. The source made the active and inactive calls. Unless noted, calls come from the whole dose curve; as a rule, active = well fitted curve in the direction sought with a large enough effect in the repeat runs; inconclusive = weak or mixed curves; inactive = no such curve, though single readings can be large; an effect the other way counts as inactive or inconclusive.

What was measured:
[1] = qHTS assay to identify small molecule agonists of the peroxisome proliferator-activated receptor delta (PPARd) signaling pathway - cell viability counter screen (AID 743211); note: nearly all actives have a fitted effect of over 55% in size; note: potency is the fitted concentration of half-maximal effect
Procedure, shortened: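 Luminescent ATP viability assay (CellTiter-Glo, 30 min RT) in UAS-bla HEK293H cells carrying the PPAR delta reporter construct, 3000 cells/well, after a 17 h compound treatment at 37 C.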

[2] = qHTS assay to identify small molecule antagonists of the peroxisome proliferator-activated receptor delta (PPARd) signaling pathway - cell viability counter screen (AID 743213); note: nearly all actives have a fitted effect of over 50% in size; note: potency is the fitted concentration of half-maximal effect
Procedure, shortened: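 HEK293H cells with the PPARd UAS-bla reporter, co-treated 17 h at 37 C with compounds and L165041 (300 nM final), were lysed with CellTiter-Glo. Luminescence indicated viable cell content.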

[3] = target: Bile acid receptor (Homo sapiens) (UniProt Q96RI1); assay: qHTS assay to identify small molecule antagonists of the farnesoid-X-receptor (FXR) signaling pathway (AID 743217; active = well fitted inhibition curve with a large enough effect in the signal ratio in the repeat runs, not every such curve was filed as active; the % refers to the signal ratio)
Procedure, shortened: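 FXR-UAS-bla HEK 293T cells (beta-lactamase reporter) given compound plus chenodeoxycholic acid (50 uM final), 16 h at 37C. LiveBLAzer B/G FRET substrate added for 2 h at room temperature; fluorescence read.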

[4] = qHTS assay to identify small molecule agonists of the farnesoid-X-receptor (FXR) signaling pathway - cell viability counter screen (AID 743218); note: nearly all actives have a fitted effect of over 45% in size; note: potency is the fitted concentration of half-maximal effect
Procedure, shortened: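 FXR-UAS-bla HEK 293T cells exposed to compounds for 16 h at 37C. Cytotoxicity read in the same wells by CellTiter-Glo luminescence after 30 min at room temperature, following the beta-lactamase FRET read.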

[5] = target: Bile acid receptor (Homo sapiens) (UniProt Q96RI1); assay: qHTS assay to identify small molecule agonists of the farnesoid-X-receptor (FXR) signaling pathway (AID 743220; active = well fitted activation curve with a large enough effect in the signal ratio in the repeat runs, not every such curve was filed as active; the % refers to the signal ratio)
Procedure, shortened: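 Beta-lactamase reporter under UAS control in GeneBLAzer FXR HEK 293T cells (5000/well) measured with LiveBLAzer FRET substrate after 2 h at room temperature. Compound exposure lasted 16 h at 37C.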

[6] = qHTS assay to identify small molecule antagonists of the farnesoid-X-receptor (FXR) signaling pathway - cell viability counter screen (AID 743221; active = well fitted cell-killing curve with a large enough effect in the repeat runs, not every such curve was filed as active; note: nearly all actives have a fitted effect of over 50% in size; note: potency is the fitted concentration of half-maximal effect)
Procedure, shortened: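 In GeneBLAzer FXR-UAS-bla HEK 293T cells stimulated with 50 uM chenodeoxycholic acid (final), compounds acted for 16 h at 37 C. Viability was assessed afterwards by CellTiter-Glo luminescence.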

[7] = target: Vitamin D3 receptor (Homo sapiens) (UniProt P11473); assay: qHTS assay to identify small molecule agonists of the vitamin D receptor (VDR) signaling pathway (AID 743222; calls by dose curve)
Procedure, shortened: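 VDR-bla cells plated 4 h at 37 C, then exposed to compounds for 16 h at 37 C. Beta-lactamase reporter activity measured by fluorescence after 2 h room-temperature loading with LiveBLAzer B/G FRET substrate.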

[8] = target: Vitamin D3 receptor (Homo sapiens) (UniProt P11473); assay: qHTS assay to identify small molecule antagonists of the vitamin D receptor (VDR) signaling pathway (AID 743223; active = well fitted inhibition curve with a large enough effect in the signal ratio in the repeat runs, not every such curve was filed as active; the % refers to the signal ratio)
Procedure, shortened: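 Agonist 1alpha,25-dihydroxyvitamin D3 (3 nM in well) was added with each compound to VDR-bla cells preincubated 4 h. Cells stood 16 h at 37C, then FRET substrate 2 h at room temperature; fluorescence intensity recorded.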

[9] = qHTS assay to identify small molecule agonists of the vitamin D receptor (VDR) signaling pathway - cell viability counter screen (AID 743224); note: nearly all actives have a fitted effect of over 50% in size; note: potency is the fitted concentration of half-maximal effect
Procedure, shortened: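 VDR-bla cells, 4 h after plating, exposed to compounds for 16 h at 37C; viability then read in the same wells as CellTiter-Glo luminescence after 30 min at room temperature, following the bla FRET read.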

[10] = qHTS assay to identify small molecule antagonists of the vitamin D receptor (VDR) signaling pathway - cell viability counter screen (AID 743225); note: nearly all actives have a fitted effect of over 50% in size; note: potency is the fitted concentration of half-maximal effect
Procedure, shortened: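 Luminescent cell viability (CellTiter-Glo) in VDR-bla HEK 293T cells after 16 h compound exposure at 37C in the presence of 3 nM final 1-alpha,25-dihydroxy vitamin D3.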

[11] = qHTS assay to identify small molecule agonists of the endoplasmic reticulum stress response signaling pathway (AID 1159516; active = well fitted activation curve with a large enough effect in the signal ratio in the repeat runs, not every such curve was filed as active; the % refers to the signal ratio)
Procedure, shortened: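 CellSensor ESRE-bla HeLa cells, 1,500 per well, plated overnight, then exposed to compounds for 5 hr at 37 C. Beta-lactamase reporter read with LiveBLAzer B/G FRET substrate after 2 hr at room temperature, 405 nm excitation, 460 and 530 nm emission.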

[12] = qHTS assay to identify small molecule agonists of the endoplasmic reticulum stress response signaling pathway - cell viability counter screen (AID 1159517; calls by dose curve)
Procedure, shortened: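 Cells, HeLa ESRE-bla; density, 1,500/well; dosing, 5 hr at 37 C, 5% CO2; readout, CellTiter-Glo luminescence after 30 min RT.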

[13] = qHTS assay to identify small molecule antagonists of the retinoid-related orphan receptor gamma (ROR-gamma) signaling pathway - cell viability counter screen (AID 1159520); note: nearly all actives have a fitted effect of over 50% in size; note: potency is the fitted concentration of half-maximal effect
Procedure, shortened: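 Cytotoxicity was read from cellular ATP (CellTiter-Glo luminescence) after 16 hr at 37 C with 1 uM doxycycline induction. The inducer was added 2 hr after compound transfer to Tet-on ROR gamma CHO cells.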

[14] = target: Nuclear receptor ROR-gamma (Homo sapiens) (UniProt P51449); assay: qHTS assay to identify small molecule antagonists of the retinoid-related orphan receptor gamma (ROR-gamma) signaling pathway (AID 1159521; note: nearly all actives have a fitted effect of over 50% in size; note: potency is the fitted concentration of half-maximal effect)
Procedure, shortened: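 CHO cells expressing RORγ under a TET-on promoter, luciferase under RORE control. Dox 1 uM final, 16 h; compounds added 2 h prior. Luminescence decrease measured.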

[15] = qHTS assay to identify small molecule agonists of the AP-1 signaling pathway - cell viability counter screen (AID 1159525; calls by dose curve; note: nearly all actives have a fitted effect of over 55% in size; note: potency is the fitted concentration of half-maximal effect)
Procedure, shortened: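 Luminescent ATP readout (Cell Titer Glo, 30 min RT), normalised to DMSO and tetra n-octyl ammonium bromide controls. Cells were ME-180 AP-1-bla in 0.5% dialyzed FBS Opti-MEM, with a 5 h, 37 °C compound exposure.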

[16] = qHTS assay to identify small molecule agonists of the AP-1 signaling pathway (AID 1159526; calls by dose curve)
[17] = target: Retinoic acid receptor RXR-alpha (Homo sapiens) (UniProt P19793); assay: qHTS assay to identify small molecule agonists of the RXR signaling pathway (AID 1159527; calls by dose curve; note: nearly all actives have a fitted effect of over 35% in size)
Procedure, shortened: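 Beta-lactamase reporter assay, agonist format. Engineered HEK 293T line, charcoal-stripped FBS at 2%, overnight (16 hr) exposure, fluorescence at 460 and 530 nm after 405 nm excitation.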

[18] = target: Peroxisome proliferator-activated receptor delta (Homo sapiens) (UniProt Q03181); assay: qHTS assay to identify small molecule agonists of the peroxisome proliferator-activated receptor delta (PPARd) signaling pathway (AID 743212; calls by dose curve)
Procedure, shortened: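 HEK293H UAS-bla reporter cells, human PPARd system; compounds delivered in DMSO after 5 h plating, then at 37 C. Beta-lactamase FRET read, 2 h RT substrate step.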

[19] = target: Peroxisome proliferator-activated receptor delta (Homo sapiens) (UniProt Q03181); assay: qHTS assay to identify small molecule antagonists of the peroxisome proliferator-activated receptor delta (PPARd) signaling pathway (AID 743215; active = well fitted inhibition curve with a large enough effect in the signal ratio in the repeat runs, not every such curve was filed as active; the % refers to the signal ratio;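 note: cells stimulated with agonist L165041 at 300 nM final during compound exposure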; note: potency is the fitted concentration of half-maximal effect)
Procedure, shortened: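 PPARd-bla HEK293H cells (UAS-bla reporter) preincubated 5 h, then given compound plus 300 nM final L165041 agonist for 17 h at 37 C. Beta-lactamase activity read by LiveBLAzer B/G FRET substrate fluorescence after 2 h at room temperature.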

[20] = qHTS assay to identify small molecule agonists of the NFkB signaling pathway - cell viability counter screen (AID 1159515; calls by dose curve; note: nearly all actives have a fitted effect of over 55% in size; note: potency is the fitted concentration of half-maximal effect)
Procedure, shortened: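 NFkB-bla ME-180 cells, 2,000/well, plated overnight at 37 C; compound added for 5 hr at 37 C. Viability read in the same wells as the bla reporter, by CellTiter-Glo luminescence after 30 min at room temperature.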

Measured: Potency

Bile acid receptor (Homo sapiens), sequence (Q96RI1 whole entry, looked up): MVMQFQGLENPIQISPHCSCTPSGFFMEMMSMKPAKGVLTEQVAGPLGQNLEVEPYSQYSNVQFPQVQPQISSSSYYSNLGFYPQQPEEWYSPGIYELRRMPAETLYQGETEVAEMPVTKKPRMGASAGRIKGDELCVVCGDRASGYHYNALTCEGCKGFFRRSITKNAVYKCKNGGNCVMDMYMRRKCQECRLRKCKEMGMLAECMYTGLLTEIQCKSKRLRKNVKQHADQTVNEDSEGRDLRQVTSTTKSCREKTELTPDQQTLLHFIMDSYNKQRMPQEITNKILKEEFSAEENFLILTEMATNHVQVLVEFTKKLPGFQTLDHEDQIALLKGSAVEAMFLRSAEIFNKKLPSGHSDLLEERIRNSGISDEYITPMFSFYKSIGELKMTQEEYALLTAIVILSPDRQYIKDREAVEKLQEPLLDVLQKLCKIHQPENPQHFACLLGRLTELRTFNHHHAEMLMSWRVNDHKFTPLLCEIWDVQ
Peroxisome proliferator-activated receptor delta (Homo sapiens), sequence (Q03181 whole entry, looked up): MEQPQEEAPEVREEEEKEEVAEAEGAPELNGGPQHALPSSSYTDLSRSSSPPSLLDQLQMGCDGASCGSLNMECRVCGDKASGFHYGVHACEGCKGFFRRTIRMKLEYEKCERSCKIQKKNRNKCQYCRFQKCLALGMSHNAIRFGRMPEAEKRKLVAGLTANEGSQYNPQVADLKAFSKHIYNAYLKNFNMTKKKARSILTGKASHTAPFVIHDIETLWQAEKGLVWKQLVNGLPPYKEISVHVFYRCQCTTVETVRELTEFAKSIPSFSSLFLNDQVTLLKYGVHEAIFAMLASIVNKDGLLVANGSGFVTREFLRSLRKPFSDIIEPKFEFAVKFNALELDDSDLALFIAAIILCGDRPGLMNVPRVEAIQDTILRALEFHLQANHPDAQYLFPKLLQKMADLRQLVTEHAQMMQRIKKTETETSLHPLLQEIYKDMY
Retinoic acid receptor RXR-alpha (Homo sapiens), sequence (P19793 whole entry, looked up): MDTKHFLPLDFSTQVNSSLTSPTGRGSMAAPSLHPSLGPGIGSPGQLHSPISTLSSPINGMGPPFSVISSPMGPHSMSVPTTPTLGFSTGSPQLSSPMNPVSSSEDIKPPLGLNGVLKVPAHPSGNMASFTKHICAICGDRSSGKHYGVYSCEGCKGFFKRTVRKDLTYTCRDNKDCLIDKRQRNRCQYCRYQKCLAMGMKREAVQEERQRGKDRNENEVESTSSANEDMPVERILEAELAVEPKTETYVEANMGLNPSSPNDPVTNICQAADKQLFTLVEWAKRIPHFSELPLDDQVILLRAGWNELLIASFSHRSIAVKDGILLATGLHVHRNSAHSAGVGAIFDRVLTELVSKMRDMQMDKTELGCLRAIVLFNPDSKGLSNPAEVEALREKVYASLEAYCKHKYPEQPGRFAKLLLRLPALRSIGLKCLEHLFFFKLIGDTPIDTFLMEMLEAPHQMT
Vitamin D3 receptor (Homo sapiens), sequence (P11473 whole entry, looked up): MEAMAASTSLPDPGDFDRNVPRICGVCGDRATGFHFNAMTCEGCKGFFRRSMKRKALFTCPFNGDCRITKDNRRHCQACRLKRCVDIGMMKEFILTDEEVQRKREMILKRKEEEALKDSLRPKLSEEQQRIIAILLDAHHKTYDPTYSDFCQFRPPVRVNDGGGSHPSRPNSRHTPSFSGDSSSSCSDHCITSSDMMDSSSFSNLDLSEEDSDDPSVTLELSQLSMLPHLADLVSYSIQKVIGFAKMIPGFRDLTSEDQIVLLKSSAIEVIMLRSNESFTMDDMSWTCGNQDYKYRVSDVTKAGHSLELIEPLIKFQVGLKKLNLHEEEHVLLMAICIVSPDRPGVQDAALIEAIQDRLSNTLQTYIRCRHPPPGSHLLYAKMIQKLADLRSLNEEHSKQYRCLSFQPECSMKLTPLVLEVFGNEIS

CCCCCOC(=O)CCCC
not listed: [18] | [19] | [20]
inactive: all other assays above

C[C@H]1[C@H]2CC[C@H]3[C@@H]4CC=C5C[C@@H](N(C)C)CC[C@]5(C)[C@H]4CC[C@]23CN1C
not listed: [10] | [12] | [18] | [19] | [20]
inactive: all other assays above

CNC(=O)c1ccccc1
not listed: [4] | [19] | [20]
inactive: all other assays above

NC(=O)CC[C@@H]1NC(=O)[C@H](Cc2ccccc2)NC(=O)[C@H](Cc2ccc(O)cc2)NC(=O)CCSSC[C@@H](C(=O)N2CCC[C@H]2C(=O)N[C@@H](CCCN=C(N)N)C(=O)NCC(N)=O)NC(=O)[C@H](CC(N)=O)NC1=O
not listed: [3] | [4] | [5] | [8] | [18] | [19] | [20]
inactive: all other assays above

COC(=O)C1=C(C)NC(C)=C(C(=O)OCC(C)C)C1c1ccccc1[N+](=O)[O-] (configuration not stated)
24.5 µM (active) and inactive: [15]
inactive: [4] | [6] | [10] | [11] | [16]
21.9 µM (active) and inactive: [1] | [2]
43.3 µM (active) and inactive: [13]
active: [9] 27.5 µM

O=C1c2ccccc2Cc2ccccc21
not listed: [3] | [5] | [20]
inactive: all other assays above

O=c1cc(-c2ccc(O)cc2)oc2cc(O)cc(O)c12
inactive and 17.4 µM (active): [19]
inactive: [1] | [18] | [2] | [6] | [11] | [12] | [13] | [15]

Oc1c(Cl)cc(Cl)c2cccnc12
inactive: [6]
active: [20] 0.477 µM | [14] 11.9 µM

NC(=O)C1(N2CCCCC2)CCN(CCCN2c3ccccc3CCc3ccc(Cl)cc32)CC1
active: [1] 11.9 µM | [2] 18.8 µM | [19] 29.8 µM | [4] 11.9 µM | [6] 29.8 µM | [9] 29.8 µM | [10] 21.3 µM | [20] 26.8 µM | [15] 26.8 µM

C1CCCC1
not listed: [3] | [5] | [10] | [18] | [19] | [20]
inactive: all other assays above

S=c1[nH]c2ccccc2s1
inactive: [1] | [18] | [2] | [6] | [20] | [15]

O=C(Nc1cccc(Cl)c1)OCC#CCCl
inactive: [20] | [15]
active: [1] 38.9 µM | [19] 11 µM | [9] 43.6 µM | [10] 54.9 µM

O=C(c1ccc(O)cc1O)c1ccc(O)cc1O
not listed: [2] | [4] | [20]
inactive: all other assays above

CC[C@H](c1ccc(O)cc1)[C@@H](CC)c1ccc(O)cc1
54.5 µM (active) and inactive: [14]
54.9 µM (active) and inactive: [15]
active: [1] 54.9 µM
not listed: [3] | [4] | [8] | [10] | [17] | [20]
inactive: all other assays above
